# From PubChem
# A selection: hits, their analogues and other compounds. The true share with any hit is near 0.98%.
# LANA DNA inh – inhibitors of KSHV C-LANA binding to DNA, primary screen, biochemical, fluorescence polarization, FAM-LBS DNA, MBP-C-LANA, single point; Kaposi's sarcoma herpesvirus LANA C-terminal domain (residues 932-1162) DNA binding; inhibition, % at 9 µM; hit rate 0.078% among 340,000; AID 504423, 2011;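 active means highest replicate inhibition at or above 60% at 9 µM, even if other replicates fall short; inactive means all replicates below 60% inhibition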;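 further: 0% = neutral control wells and 100% = 4 µM acridine orange control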
# Cardiac RTF inh – cardiac RTF calcium sensitivity inhibitors, primary screen, biochemical, IANBD-TnC fluorescence, EC70 calcium; AID 493244, 2011; inhibition, % at 7.15 µM; IANBD-labeled cardiac RTF, Ca2+ fluorescence; hit rate 0.12% among 340,000; Troponin I, cardiac muscle (Homo sapiens) + Troponin T, cardiac muscle (Homo sapiens) + …;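 active means inhibition above the mean inhibition of all tested compounds plus 3 SD, cut at about 17% in these data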;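 further: assay run at fixed EC70 calcium of 1.6 mM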
# Keap1 Nrf2 FP – Keap1-Nrf2 protein-protein interaction inhibitors, primary screen, biochemical, fluorescence polarization, single point; Kelch-like ECH-associated protein 1 (Homo sapiens), Q14145; hit rate 0.15% among 340,000; AID 504523, 2011; inhibition, % at 9.4 µM; Keap1 Kelch-Nrf2 peptide fluorescence polarization, 1536-well; in the data active means inhibition above about 12%;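 further: human Keap1 Kelch domain with fluorescein labeled Nrf2 9mer peptide probe; 0% = neutral control wells and 100% = peptide positive control; higher means more block of Keap1 binding to Nrf2 peptide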
# Target sequence (Q14145 whole entry, looked up, the tested form may be a part): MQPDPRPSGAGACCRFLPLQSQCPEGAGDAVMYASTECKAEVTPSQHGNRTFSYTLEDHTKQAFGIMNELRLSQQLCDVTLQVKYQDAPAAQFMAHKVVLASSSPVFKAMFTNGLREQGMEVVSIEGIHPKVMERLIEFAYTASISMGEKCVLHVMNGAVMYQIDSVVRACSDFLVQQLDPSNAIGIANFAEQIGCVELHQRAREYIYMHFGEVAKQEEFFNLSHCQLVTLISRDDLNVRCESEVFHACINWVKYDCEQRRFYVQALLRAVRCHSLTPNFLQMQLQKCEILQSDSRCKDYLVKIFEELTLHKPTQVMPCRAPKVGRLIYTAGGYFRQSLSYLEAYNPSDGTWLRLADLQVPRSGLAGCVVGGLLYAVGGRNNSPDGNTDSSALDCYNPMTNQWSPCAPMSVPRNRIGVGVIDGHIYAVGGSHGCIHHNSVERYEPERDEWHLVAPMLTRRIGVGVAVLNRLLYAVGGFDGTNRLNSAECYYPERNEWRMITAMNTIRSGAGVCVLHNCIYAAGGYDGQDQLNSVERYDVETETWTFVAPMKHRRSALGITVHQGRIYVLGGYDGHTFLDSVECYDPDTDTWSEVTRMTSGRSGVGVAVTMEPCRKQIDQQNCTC
# E coli Lon inh – inhibitors of E. coli Lon protease, primary screen, biochemical, fluorescence polarization. P0A9M0. purified E. coli Lon protease. inhibition, % at 7.94 µM. hit rate 0.42% among 360,000; in the data active means inhibition above about 13%, passing the limit was not always enough;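 further: 0% = enzyme with probe and DMSO and 100% = no enzyme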
# cardiac RTF act – cardiac RTF calcium sensitivity activators, primary screen, biochemical, IANBD-TnC fluorescence, EC20 calcium | Troponin I, cardiac muscle (Homo sapiens) + Troponin T, cardiac muscle (Homo sapiens) + … | IANBD-labeled TnC RTF fluorescence at EC20 calcium; 0% EC20 calcium, 100% full calcium | activation, % at 7.2 µM | hit rate 0.24% among 340,000 | AID 493008, 2010;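 active means activation above the mean over all tested compounds plus 3 SD, cut at about 30% in these data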;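 further: rise in fluorescence read as greater calcium sensitivity of cardiac thin filaments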
# EBV gp42 inh – Epstein-Barr virus gp42 inhibitors, primary screen, biochemical, uHTS, fluorescence polarization; Glycoprotein 42 (Epstein-Barr virus (strain AG876)), Q1HVG2; Fluorescence polarization binding assay, mP read-out; inhibition, % (tested at 21.74 µM); hit rate 0.42% among 220,000; AID 1085, 2008; in the data active means inhibition above about 50%
# * = called active by the depositor; i = inactive; . = no result given; + = active, no number.
SMILES,LANA DNA inh,Cardiac RTF inh,Keap1 Nrf2 FP,E coli Lon inh,cardiac RTF act,EBV gp42 inh
O=C(NCc1ccc(F)cc1)c1cc(C2CCCCN2C(=O)c2ccc(Cl)cc2)on1 (configuration not stated),.,.,.,-4.2,.,.
C/C(=N\NC(=O)c1cc(-c2ccccn2)nc2ccccc12)c1cccc([N+](=O)[O-])c1,98.2*,-0.5,-5.8,7.0,6.5,-14.1
CCOC(=O)/C(=C/c1ccc(N2CCC(c3ccccc3)=N2)cc1)C(C)=O,7.8,-25.8,3.9,-79.8,10.9,156.1*
O=C(N=Nc1c(O)[nH]c2ccc([N+](=O)[O-])cc12)c1cc(-c2ccccc2Cl)nc2ccccc12,1.4,11.8,-0.1,-3.7,-5.4,72.9*
CCCNC(=O)Cn1c(=O)/c(=C\c2ccc(-c3cccc([N+](=O)[O-])c3)o2)s/c1=C\C(=O)C(C)(C)C,12.8,-4.4,6.1,-74.5,1.4,68.7*
O=c1ccc2c(-c3ccccc3)c3ccc(O)cc3oc-2c1,141.8*,i,97.6*,.,+,.
CN1CCN(c2cc(N3CCN(C(=O)c4ccco4)CC3)c3c4c(onc24)-c2ccccc2C3=O)CC1,-0.3,-6.9,-7.4,7.1,3.0,.
NC(=O)c1c(NC(=O)Cn2nc(C(=O)O)c3ccccc3c2=O)sc2c1CCC2,-0.9,-15.9,-7.1,0.6,1.7,-5.3
CN(C)c1ccc(O)c2c1CC1CC3[C@@H](N(C)C)C(=O)C(C(N)=O)=C(O)[C@]3(O)C(=O)C1=C2O (some centres not stated),76.7*,8.2,4.6,-6.0,-1.5,-2.6
Cc1ccc2c(Cl)cc(Cl)c(OCC(=O)NCc3ccco3)c2n1,.,.,.,.,.,69.2*
c1ccc(-c2cn3nc(-c4ccccc4)c(-c4ccccc4)nc3n2)cc1,21.6,-13.6,1.6,-11.1,-2.0,128.1*
CC(=O)Nc1sc(N/N=C/c2ccccc2)nc1-c1ccc(C)cc1,-0.4,-1.6,-0.8,-0.3,-4.8,-18.1
CC(=O)Oc1ccc2c(c1)O/C(=C\c1ccncc1)C2=O,36.8,-80.3,2.1,79.0*,59.9*,77.1*
COc1ccc(-n2c(N)c(C#N)c3ccc([N+](=O)[O-])cc3c2=O)cc1,3.9,-8.3,-1.1,-0.9,4.2,52.0*
O=C1C=CC(=O)c2c(O)c(CO)c(CO)c(O)c21,30.8,35.8*,9.1,134.2,-31.8,.
CCCCCCc1cc2cc(C(=O)NC)c(=N)oc2cc1O,23.0,-6.5,-4.6,-14.5,7.1,.
COc1ccc(C)cc1NC(=O)CC1COc2ccccc2O1 (configuration not stated),-1.0,-13.9,-1.2,3.7,67.1*,-6.7
C[C@H](CO)N1C[C@H](C)[C@@H](CN(C)S(=O)(=O)c2cccc(F)c2)OCc2cnnn2CCCC1=O,.,.,.,7.4,.,.
CCC(Cc1c(I)cc(I)c(N)c1I)C(=O)O (configuration not stated),0.1,9.2,-4.9,7.2,11.0,.
O=C1N[C@@H](Cc2c[nH]c3ccccc23)C(=O)N[C@H]1Cc1ccccc1,2.2,-1.4,-8.5,2.6,-7.8,.
COc1ccccc1NC(=O)N1CCCC1C(=O)NCCc1ccccc1 (configuration not stated),0.3,-3.4,-2.1,-2.3,-0.2,.
C[C@H](CO)N1C[C@H](C)[C@H](CN(C)Cc2ccc(Oc3ccccc3)cc2)Oc2cc(Br)ccc2S1(=O)=O,.,.,.,-1.1,.,.
Cc1cc(C(=O)NC2CCCc3c2cnn3-c2ccccc2F)nc(C)n1 (configuration not stated),-0.9,3.1,2.7,-6.6,-5.7,.
Cc1ccccc1NC(=O)NC1CCCc2ccccc21 (configuration not stated),0.4,-3.8,2.7,-13.2,2.3,.
CC/C(=C(/CC)c1ccc(O)cc1)c1ccc(O)cc1,0.8,17.9*,.,-14.1,-4.3,10.4
SMILES,LANA DNA inh,Cardiac RTF inh,Keap1 Nrf2 FP,E coli Lon inh,cardiac RTF act,EBV gp42 inh
COc1cc(N2CCCC2)c(OC)cc1/C=C1/NC(=S)NC1=O,-2.6,-82.5,-3.9,i,78.9*,-173.6
O=C(Nc1nc2c(s1)CN(Cc1ccccc1)CC2)c1cccc(S(=O)(=O)N2CCc3ccccc32)c1,8.8,-74.1,-5.6,-113.1,67.4*,111.1*
O=c1c2cc(Br)ccc2nc2n1CCCCC2,-1.2,5.6,0.4,-2.7,-4.7,3.8
Cc1ccc(C2C(C(=O)c3ccco3)=C(O)C(=O)N2c2nnc(C)s2)cc1 (configuration not stated),2.3,-8.2,-4.6,8.4,1.1,76.9*
CCn1c(O)c(/C=N/N=C/c2ccccc2)c2ccc(C3=NNC(=O)CC3)cc21,7.4,-121.5,2.2,-79.4,36.1*,59.6*
N#C/C(=C/c1ccc(N2CCCCC2)o1)C(=O)Nc1ccc2ccccc2c1,-1.9,-199.8,-26.8,i,166.0*,-20.4
CC(C)C[C@H]1CNC(=S)N1CC1CCN(CC2CCC(C(C)(C)C)CC2)CC1 (some centres not stated),-2.9,-2.2,-3.3,3.8,-3.9,.
O=C(CSc1nnc(CSc2nc3ccccc3s2)o1)NC1CCCCC1,0.9,-6.7,-3.8,5.2,4.5,-23.6
COc1ccc(NC(=S)N=Nc2c(O)[nH]c3ccccc23)cc1,0.2,-3.1,-2.6,12.7,-3.4,-5.5
COC(=O)c1cc(C(=O)c2ccc(Cl)cc2)n2c(=O)/c(=C\N(C)C)sc12,-1.4,-2.6,-7.7,4.2,5.2,61.6*
COc1ccc(NS(=O)(=O)c2cccc(C(=O)NN=Cc3cc(Br)c(O)c(Br)c3)c2)cc1,0.5,6.6,-2.6,9.2,-3.8,.
C/C(O)=c1/ccc2cccc3nc(C)nc1c23,18.4,-39.2,5.9,-11.8,15.4,110.2*
CCOC(=O)C1C(=O)NC(SCC(N)=O)=C(C#N)C1c1ccccc1OCC (configuration not stated),-15.8,-71.2,-35.9,-221.2,37.8*,-57.2
CCOC(=O)C(=O)/C(=C\N(C)C)c1onc(-c2ccccc2)c1C(=O)OC,-9.0,-3.7,-7.9,0.6,-2.5,131.8*
CCOC(=O)N1CCC(NC(=O)CCN2C(=O)C3C4C=CC(C4)C3C2=O)CC1 (configuration not stated),-0.8,-1.9,-8.4,3.8,-0.5,-10.6
CN1CCN(c2nc3ccccc3nc2C(C#N)S(=O)(=O)c2ccccc2)CC1 (configuration not stated),.,.,.,.,.,-12.1
CC(C)n1cc(CN2CCCC(CNS(=O)(=O)c3cccc4cccnc34)C2)cn1 (configuration not stated),0.6,0.9,-4.1,0.4,-0.4,.
